From PubChem BioAssay AID1671202 (University of Kansas High Throughput Screening Laboratory, 2021) come the findings set out here.

Out of some 190,000 compounds screened, about 6,900 (3.6%) were called active. Cut-off read from the data, not from the text of the source: active = inhibition above about 50%; inactive = the rest. What follows is part of a selection rich in actives, with near analogues and random picks from the rest.

The target in this assay is Huntingtin (Homo sapiens) (UniProt P42858). Briefly: mutant huntingtin-calmodulin interaction inhibitors – biochemical, AlphaScreen, primary screen (AID 1671202).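 Note: 0% = both proteins with DMSO and 100% = one protein alone.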 The following applies: AlphaScreen His-mHTT/GST-CaM binding, luminescence; at 15 µM, active compounds read high. (Bead proximity is the source of the signal in Alpha formats.)
Sequence of Huntingtin (Homo sapiens) (P42858 whole entry, looked up, stated change not applied): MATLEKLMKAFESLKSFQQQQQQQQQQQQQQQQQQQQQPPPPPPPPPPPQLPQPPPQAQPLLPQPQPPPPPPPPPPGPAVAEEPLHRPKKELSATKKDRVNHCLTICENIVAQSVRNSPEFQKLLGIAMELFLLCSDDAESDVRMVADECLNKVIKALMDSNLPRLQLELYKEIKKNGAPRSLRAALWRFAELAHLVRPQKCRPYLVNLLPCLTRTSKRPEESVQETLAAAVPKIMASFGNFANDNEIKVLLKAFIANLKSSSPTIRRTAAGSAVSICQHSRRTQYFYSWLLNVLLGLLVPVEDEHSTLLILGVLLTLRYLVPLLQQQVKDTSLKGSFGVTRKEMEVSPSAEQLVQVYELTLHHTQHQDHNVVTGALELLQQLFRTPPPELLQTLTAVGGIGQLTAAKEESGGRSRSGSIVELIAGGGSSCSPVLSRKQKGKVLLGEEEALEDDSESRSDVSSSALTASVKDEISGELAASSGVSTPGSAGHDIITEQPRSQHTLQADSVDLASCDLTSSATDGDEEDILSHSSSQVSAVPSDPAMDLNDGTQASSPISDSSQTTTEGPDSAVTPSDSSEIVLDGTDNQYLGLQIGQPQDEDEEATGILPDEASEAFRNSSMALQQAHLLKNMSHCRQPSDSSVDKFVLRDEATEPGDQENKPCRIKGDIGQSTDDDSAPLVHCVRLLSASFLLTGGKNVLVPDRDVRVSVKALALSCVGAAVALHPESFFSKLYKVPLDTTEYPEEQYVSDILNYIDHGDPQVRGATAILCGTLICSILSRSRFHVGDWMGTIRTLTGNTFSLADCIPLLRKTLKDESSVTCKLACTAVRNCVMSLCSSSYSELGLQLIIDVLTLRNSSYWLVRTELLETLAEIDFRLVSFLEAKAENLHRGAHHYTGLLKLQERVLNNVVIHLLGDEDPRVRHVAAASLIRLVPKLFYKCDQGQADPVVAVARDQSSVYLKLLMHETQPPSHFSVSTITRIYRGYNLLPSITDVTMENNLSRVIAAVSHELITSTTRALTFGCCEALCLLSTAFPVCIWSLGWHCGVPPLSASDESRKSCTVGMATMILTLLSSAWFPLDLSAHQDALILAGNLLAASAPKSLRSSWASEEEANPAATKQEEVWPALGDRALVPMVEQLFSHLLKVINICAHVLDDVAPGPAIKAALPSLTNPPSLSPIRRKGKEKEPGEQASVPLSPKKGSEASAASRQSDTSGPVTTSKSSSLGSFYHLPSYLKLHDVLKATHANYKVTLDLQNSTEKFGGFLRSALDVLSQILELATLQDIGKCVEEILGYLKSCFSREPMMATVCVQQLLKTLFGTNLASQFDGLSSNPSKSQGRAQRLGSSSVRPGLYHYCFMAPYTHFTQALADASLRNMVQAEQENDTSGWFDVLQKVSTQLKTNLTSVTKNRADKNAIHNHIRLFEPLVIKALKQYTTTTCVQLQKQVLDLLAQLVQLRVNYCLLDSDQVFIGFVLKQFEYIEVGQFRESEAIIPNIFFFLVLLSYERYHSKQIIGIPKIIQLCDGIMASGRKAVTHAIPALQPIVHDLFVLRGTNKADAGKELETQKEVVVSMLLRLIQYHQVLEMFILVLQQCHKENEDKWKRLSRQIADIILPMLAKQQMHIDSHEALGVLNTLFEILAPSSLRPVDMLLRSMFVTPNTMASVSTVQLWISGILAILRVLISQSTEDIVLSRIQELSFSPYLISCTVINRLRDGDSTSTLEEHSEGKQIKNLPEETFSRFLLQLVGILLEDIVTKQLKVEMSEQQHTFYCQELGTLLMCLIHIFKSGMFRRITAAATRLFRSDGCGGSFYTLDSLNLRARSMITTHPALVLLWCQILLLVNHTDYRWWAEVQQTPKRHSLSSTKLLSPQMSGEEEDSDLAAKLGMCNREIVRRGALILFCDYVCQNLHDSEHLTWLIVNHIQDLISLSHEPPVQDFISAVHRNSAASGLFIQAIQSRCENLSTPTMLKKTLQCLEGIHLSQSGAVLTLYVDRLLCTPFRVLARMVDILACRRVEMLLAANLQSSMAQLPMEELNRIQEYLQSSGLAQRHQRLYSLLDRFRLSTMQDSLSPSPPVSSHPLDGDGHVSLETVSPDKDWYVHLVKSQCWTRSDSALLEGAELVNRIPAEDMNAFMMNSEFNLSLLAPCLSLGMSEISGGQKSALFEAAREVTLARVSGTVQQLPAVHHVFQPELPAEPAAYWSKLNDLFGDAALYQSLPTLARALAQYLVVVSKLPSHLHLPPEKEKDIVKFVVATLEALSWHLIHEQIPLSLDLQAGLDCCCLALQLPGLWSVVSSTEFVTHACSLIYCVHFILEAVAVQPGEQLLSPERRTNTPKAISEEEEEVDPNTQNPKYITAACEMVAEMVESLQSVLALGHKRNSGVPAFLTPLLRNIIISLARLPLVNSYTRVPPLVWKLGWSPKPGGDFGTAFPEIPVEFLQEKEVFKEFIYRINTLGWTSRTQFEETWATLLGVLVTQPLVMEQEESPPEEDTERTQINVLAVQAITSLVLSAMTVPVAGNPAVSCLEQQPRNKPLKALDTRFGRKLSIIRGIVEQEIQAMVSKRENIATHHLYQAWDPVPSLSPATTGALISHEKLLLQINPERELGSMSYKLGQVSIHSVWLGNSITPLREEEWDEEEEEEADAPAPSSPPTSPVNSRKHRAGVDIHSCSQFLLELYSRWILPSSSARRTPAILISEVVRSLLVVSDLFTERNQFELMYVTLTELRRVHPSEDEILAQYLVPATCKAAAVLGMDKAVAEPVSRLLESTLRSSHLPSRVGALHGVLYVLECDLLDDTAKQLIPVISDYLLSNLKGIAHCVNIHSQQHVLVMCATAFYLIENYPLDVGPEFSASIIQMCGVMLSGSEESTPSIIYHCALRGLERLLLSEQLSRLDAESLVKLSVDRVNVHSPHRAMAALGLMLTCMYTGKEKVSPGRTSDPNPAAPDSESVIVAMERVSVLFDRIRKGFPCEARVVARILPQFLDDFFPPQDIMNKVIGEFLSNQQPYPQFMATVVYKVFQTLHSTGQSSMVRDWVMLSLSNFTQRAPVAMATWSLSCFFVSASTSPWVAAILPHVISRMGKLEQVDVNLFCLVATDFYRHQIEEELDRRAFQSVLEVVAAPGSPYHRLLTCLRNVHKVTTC
As a reminder, the inhibition is the drop in the measured response relative to a control, in per cent. With `Cc1ccc(C(=O)N2CCC(CC(=O)NCCN3CCCCCC3)CC2)cc1`, the inhibition was 13.3% (inactive). The figure for `CCn1c(N2CCCC(C(=O)NCc3cccc(C)c3)C2)cc(=O)n(C)c1=O` (stereo not drawn) is 7.32% (inactive). The figure for `CCOc1ccccc1C1CC(c2ccccc2)Nc2nc(N)nn21` (stereo not drawn) is 18.6% (inactive); for `O=C(NCc1ccc(F)cc1)C1CCN(c2cnn(Cc3ccccc3)c(=O)c2)CC1` it is 2.29% (inactive); for `O=C(NCC1CCCO1)N1CCc2nc3cc(-c4ccccc4Cl)[nH]n3c(=O)c2C1` (stereo not drawn) it is 5.22% (inactive). Under `CCOc1cccc(CN2CCc3nc(Nc4ccc(OC)cc4)ncc3C2)c1` stands -0.89% (inactive); under `CCCC(O)=C1C(=O)CC(C)(C)CC1=Nc1cccc([N+](=O)[O-])c1`, -1.5% (inactive); under `N#Cc1ccc(C2=COC3(CCCN(C(=O)c4ccccc4)C3)C2)cc1` (stereo not drawn), 2.5% (inactive). As to `Cc1cccc(-n2nc3c(c2NC(=O)c2cccc(Cl)c2)CS(=O)(=O)C3)c1C`, the inhibition is 16% (inactive). Under `COc1ccc(Br)cc1S(=O)(=O)NCCCn1ccnc1` stands -3.1% (inactive); under `COc1ccc2nc3sc(C(=O)NCc4ccco4)cc3cc2c1`, 61% (active); under `O=C(NC1CC1)C1CCN(c2nc3ccc(-c4ccccc4)nc3s2)CC1`, 0.8% (inactive). The figure for `CCN(CC)C(=O)CSc1nnc(NC(C)=O)s1` is -5.1% (inactive); for `CCC(CC)C(=O)N1CCc2c(c(-c3nnc(-c4ccccc4Cl)o3)nn2C)C1` it is 6.42% (inactive). The figure for `CCNc1cc(NCCNC(=O)c2cccc(F)c2)nc(C)n1` is -7.5% (inactive); for `Cc1nn(C)c(C)c1Nc1ccc(N2C(=O)CCCC2=O)cc1[N+](=O)[O-]` it is 1% (inactive); for `COc1cccc(OC)c1OCCOc1cccc(Cl)c1Cl` it is -101% (inactive). For `COc1ccc(S(=O)(=O)CCC(=O)Nc2ccccc2C(F)(F)F)cc1`, the inhibition was 1% (inactive). The figure for `Cc1nc(-c2ccc(C(=O)Nc3ccc(C)c(F)c3)cc2)cs1` is -6% (inactive); for `Cc1nn2c(=O)/c(=C/c3ccc(-c4ccc(F)cc4)o3)sc2nc1=O` it is -2% (inactive). Under `O=C(CSc1nc2ccsc2c(=O)n1Cc1ccccc1F)NC1CCCC1` stands -3% (inactive); under `COc1ccc(C(=O)NCCc2nc3ccccc3n2Cc2ccccc2C)cc1OC`, 77% (active). The figure for `COc1ccc(NC(=O)N2CCC(Cc3ccccc3)CC2)cc1` is -3.2% (inactive). In the case of `Cc1oc(C2CCN(S(=O)(=O)c3ccc(F)cc3)CC2)nc1C(=O)N1CCOCC1`, the inhibition is -2.14% (inactive). The figure for `CC(C)(CCl)C(=O)N1CCN(c2cc(Oc3ccc(F)c(F)c3)ncn2)CC1` is 6.2% (inactive); for `Cc1ccccc1-n1nc2c(c1NC(=O)/C=C/c1ccco1)CSC2` it is 98% (active). Under `CCN(CC)C(=O)CC(c1ccc2c(c1)OCO2)c1c(OC)cc(OC)c2c(-c3ccccc3)cc(=O)oc12` (stereo not drawn) stands 74.9% (active).

With `CCn1cc2c3c(cccc31)CN(C(=O)Nc1cc(C)ccc1OC)CC2`, the inhibition is 60.9% (active).
